The full ranking holds about 24,000 sequences; the median of “enrichment r” is about 0.99, and the highest 2% start at about 3.7. Only a selection was taken, and the highest values are over-represented in it overall.
T1: UNK ZnF1-3 (human, UniProt Q9C0B0 31-174)
T1 sequence: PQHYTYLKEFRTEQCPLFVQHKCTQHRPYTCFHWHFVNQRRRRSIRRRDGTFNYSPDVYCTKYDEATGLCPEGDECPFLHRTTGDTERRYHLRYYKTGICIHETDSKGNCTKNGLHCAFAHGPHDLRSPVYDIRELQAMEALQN

B1: chr11:10830335:10830336:-_ENSG00000110321_ENST00000339995|hu_hu|FALSE|FALSE (ssRNA)
RNA: GGGAGUUCUACAGUCCGACGAUCGCAGCUGCCUCCUCAGGAUCCGGUCGUCGGGGAUAGGGAAGGGAGGGGAAAGGGGAACGGAAAACAAAAAAAAGGGGGAGGGAAGGGGGAGGAAGGAGUCGGGGACGGCCUCAAACUCAGCAACAGAGGAUUGAGCAUCA
B2: chr2:168009416:168009417:-_ENSMUSG00000051149_ENSMUST00000088001|perfect_dup|FALSE|FALSE (ssRNA)
RNA: GGGAGUUCUACAGUCCGACGAUCCAUAUGGUUGAGCAGAGUAUCUGUGGGUAAAUAGCGAUUACAGUAGAGGCAUUUGCUAGUAAAAUUGUGUAUUUUCAUAAUGUAGUUGGCUACUGCUGGGACUUUCUCAGCUUUAUGUUCCAACAGAGGAUUGAGCAUCA
B3: chr1:84034342:84034343:-_ENSMUSG00000045658_ENSMUST00000168574|mus_mus|FALSE|FALSE (ssRNA)
RNA: GGGAGUUCUACAGUCCGACGAUCGCCUGAGAAUGGUGAAAAUAGGCGUGGAGAUCUCCCAGCAGGAAGUGUUGGAAUAGGAGAGGAAAAAAAAAGUGAGAGGAGAGUCUGGAACCUUCCUCCCCAUCUGUACUCUCCUCAAGACAACAGAGGAUUGAGCAUCA
B4: 133834401_133834521_965_CDS_ENSMUSG00000050890_ENSMUST00000105876|mouse|control|control (ssRNA)
RNA: GGGAGUUCUACAGUCCGACGAUCUUUCAUUCGCCCAUUCAUAGACUUUUUCUUCACAGGGAUGAGAAGUUCCAUUUUGGGGUUUUCCAGAAGUGCCUCCCCAACAGGCACAAUUUCAGUCCCCUGCUUUACGUAACUCCCCAACAACAGAGGAUUGAGCAUCA
B5: chr8:95500983:95500984:-_ENSG00000164944_ENST00000437199|hu_hu|hu_hu_hu_mus_True|78_78 (ssRNA)
RNA: GGGAGUUCUACAGUCCGACGAUCAGAACACAUCUAUCGAGUAAAGGACCGUACAUGGACGACCUCUCCACUGCCUCCACUAACAAACUUUCCUCUCGAGCCUCCACUGCCGCUAUUUGUACUAGCCCAGGACGGUCCCAGGCCCAACAGAGGAUUGAGCAUCA
B6: chr7:141450121:141450122:+_ENSG00000106028_ENST00000265304|hu_mus|hu_hu_hu_mus_True|38_68 (ssRNA)
RNA: GGGAGUUCUACAGUCCGACGAUCUCAUCCGUUCUAUGCCUUUUCUUUUGUCUGGUCACUCAGAAAUAUAAUAUUAUCAGCUAUGAUUGUUGUUGCUUGUCGCCUCACAUUGUUUUUAUCCAUGUACUCGCCAUAGUCCACUUUCAACAGAGGAUUGAGCAUCA

What follows are binders tested against T1, UNK ZnF1-3 (assay: nsRBNS (natural sequence RNA bind-n-seq); RBNS binding buffer (assumed for nsRBNS): 25 mM Tris pH 7.5, 150 mM KCl, 3 mM MgCl2, 0.01% Triton X-100, 500 ug/ml BSA, 20 U/ml SUPERase-In, 4 C; UNK is unkempt and MSI1 is Musashi-1; names of the RNAs are library labels; protein concentration not given here; high values mean tight binding).

| Binder | binding signal [enrichment R] |
| --- | --- |
| B1 | 2.73 |
| B2 | 2.12 |
| B3 | 1.32 |
| B4 | 0.863 |
| B5 | 1.53 |
| B6 | 0.44 |

From paper PMC12136788
